Screening data from PubChem BioAssay.
CRFR2-BP antag – antagonists of CRF-BP/CRF-R2 complex, primary screen, cell-based, HEK293, calcium dye fluorescence, uHTS | inhibition, % at 11.8 µM | CRF-induced calcium fluorescence | 350,000 compounds, 0.59% hits | AID 588475, 2011;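 active = inhibition of the ligand-induced calcium signal above about 50% at the single tested concentration, limit read from the data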
H9c2 TAG inh – inhibitors of triacylglycerol accumulation, primary screen, cell-based, uHTS, fluorescence, H9c2; 230,000 compounds, 0.66% hits; inhibition, % at 12.5 µM; AID 651582, 2012; H9c2 cells, Nile Red lipid (TAG) fluorescence; cells loaded with 200 µM oleic acid;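 active = pattern-corrected inhibition of lipid staining of at least 50% with the nuclear-stain viability signal not falling by more than 50%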;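 also: 0% = DMSO wells and 100% = triacsin C control wells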
CRFBP-R2 agonist – agonists of CRF-BP/CRF-R2 complex, primary screen, cell-based, HEK293, calcium dye fluorescence, uHTS. calcium dye fluorescence (FLIPR); percent of saturating CRF peptide response. AID 588473, 2011. activation, % at 13.2 µM. 350,000 compounds, 0.46% hits. CRF-binding protein / CRF receptor 2 complex (human);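 active = activation of at least 50%, plus an integration ratio under a set limit after plate pattern correction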;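 also: plate controls were neutral control wells without compound for no effect and CRF at EC100 for full effect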
SKN-1 block – suppressors of acrylamide-induced Pgst-4::GFP reporter in worms, primary screen, SKN-1 inhibitor project, whole organism, uHTS, GFP/RFP fluorescence ratio, strain VP596; 360,000 compounds, 0.49% hits; AID 624304, 2012; C. elegans VP596 Pgst-4::GFP/RFP ratio, 24 h; inhibition, % at 21.8 µM;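 active = interference check ratio from 0.5 to 1.5 plus GFP to RFP signal ratio inhibition reaching or exceeding a fixed threshold, cut at about 30% in these data, passing the limit was not always enough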
iPSC survival up – enhancers of single-cell hiPSC survival, primary screen, ATPlite luminescence | 100% = ROCK inhibitor wells, 0% = DMSO | survival enhancement, % at 20 µM | 360,000 compounds, 0.044% hits; in the data active = survival enhancement above about 18%;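 also: cells exposed to compounds for 16 hours before the ATP read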
H9c2 protect – cardioprotection against H2O2-induced cell death, primary screen, uHTS, H9c2 cells, ATPLite luminescence. H9c2 cardiomyocytes, H2O2 injury protection, 2 h. AID 588492, 2011. 360,000 compounds, 0.63% hits. protection from H2O2 cell death, % at 20 µM;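 active = compounds giving at least 50% protection of heart cells from peroxide-induced death in the single-dose screen, raw or plate-pattern-corrected value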;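 also: 0% = DMSO wells with peroxide and 100% = DMSO wells without peroxide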
Numbers without * were called inactive. Hits are enriched below; roughly 2.5% of the tested compounds scored in any of these assays.

Results for Cc1nn(-c2ccccc2)c(Cl)c1CN(C(=O)CCl)c1ccc(Cl)cc1 ?
CRFR2-BP antag: 78*; CRFBP-R2 agonist: 0; SKN-1 block: -3; iPSC survival up: -3; H9c2 protect: -10

Results for O=C(Nc1ccc2[nH]c(=O)[nH]c2c1)c1ccc([N+](=O)[O-])o1 ?
CRFR2-BP antag: 0; H9c2 TAG inh: 53*; CRFBP-R2 agonist: 0; SKN-1 block: 3; iPSC survival up: -5; H9c2 protect: 45

Results for Cc1ccc(S(=O)(=O)N2CCN(C(=O)COC(=O)/C=C/c3ccc(OC(F)F)cc3)CC2)cc1 ?
CRFR2-BP antag: 4; H9c2 TAG inh: -2; CRFBP-R2 agonist: 0; SKN-1 block: -3; iPSC survival up: 0; H9c2 protect: -12

How did CCCCC(=O)Nc1ccc(C(=O)Nc2ccc(OC)cc2[N+](=O)[O-])cc1 do in these assays?
CRFR2-BP antag: -165; H9c2 TAG inh: -5; CRFBP-R2 agonist: 117*; SKN-1 block: -11; iPSC survival up: 0; H9c2 protect: -5

What do the screens show for `O=C(c1ccccc1)c1ccc(O)cc1O`?
CRFR2-BP antag: -44; H9c2 TAG inh: 0; CRFBP-R2 agonist: 61*; SKN-1 block: -46; iPSC survival up: 0; H9c2 protect: -9

How did CCC(CCNC(=O)c1ccccc1)(CCNC(=O)c1ccccc1)[N+](=O)[O-] do in these assays?
CRFR2-BP antag: 24; H9c2 TAG inh: 1; CRFBP-R2 agonist: -8; SKN-1 block: 9; iPSC survival up: -1; H9c2 protect: -1

Results for C=CCC1CCCCC1=C(C#N)c1ccccc1 (stereo not drawn) ?
CRFR2-BP antag: 18; H9c2 TAG inh: 9; CRFBP-R2 agonist: -1; SKN-1 block: 46*; iPSC survival up: -2; H9c2 protect: -10

How did CC1=NN2C(=N)/C(=C\c3cc(C)n(-c4ccccc4)c3C)C(=O)N=C2S1 do in these assays?
CRFR2-BP antag: -26; H9c2 TAG inh: 5; CRFBP-R2 agonist: 1; SKN-1 block: 9; iPSC survival up: 1; H9c2 protect: -6

How did COc1ccc(OC)c(CNn2c(-c3ccccc3F)nc3ccccc3c2=O)c1 do in these assays?
CRFR2-BP antag: -35; H9c2 TAG inh: 0; CRFBP-R2 agonist: -5; SKN-1 block: -1; iPSC survival up: -2; H9c2 protect: 12

What do the screens show for `CC1=C(C(=O)OC(C)C)C(c2ccc(Cl)cc2)n2c(sc(=Cc3ccc(OCC(=O)O)cc3)c2=O)=N1` (stereo not drawn)?
H9c2 TAG inh: 5; SKN-1 block: 5; iPSC survival up: 5; H9c2 protect: 29

Results for CC(C)Oc1ccc(S(=O)(=O)N2CCOCC2)cc1NC(=O)CSC(=S)N1CCCC1 ?
CRFR2-BP antag: 17; H9c2 TAG inh: 8; CRFBP-R2 agonist: 1; SKN-1 block: -6; iPSC survival up: -2; H9c2 protect: 2

How did C/C(=N\NC(=S)Nc1ccc(C)cc1)c1cccc(N)c1 do in these assays?
CRFR2-BP antag: 17; H9c2 TAG inh: -1; CRFBP-R2 agonist: 179*; SKN-1 block: -5; iPSC survival up: 0; H9c2 protect: 2

Results for CS(=O)(=O)c1ccc(NC(=O)CCN2C(=O)C3CC=CCC3C2=O)cc1 (stereo not drawn) ?
CRFR2-BP antag: -13; H9c2 TAG inh: -11; CRFBP-R2 agonist: 1; SKN-1 block: 9; iPSC survival up: 0; H9c2 protect: 6

How did c1ccc2nc(-c3nc4ccccc4o3)ccc2c1 do in these assays?
CRFR2-BP antag: -5; CRFBP-R2 agonist: 2; SKN-1 block: 80*; iPSC survival up: -4; H9c2 protect: -20

What do the screens show for `O=C(NC1CCCC1)C(c1ccc(F)cc1)N1CCC(O)(c2ccc(Cl)cc2)CC1` (stereo not drawn)?
SKN-1 block: 1

What do the screens show for `CC(C)(C)OC(=O)N1CCC(c2cc(=O)n3[nH]cc(C(=O)NC4CCCC4)c3n2)CC1`?
CRFR2-BP antag: 51*; H9c2 TAG inh: -9; CRFBP-R2 agonist: 0; SKN-1 block: -13; iPSC survival up: 4; H9c2 protect: -1

Results for COc1ccc(NC(=O)Nc2ccc3c(c2)OCO3)c(C)c1 ?
CRFR2-BP antag: 53*; H9c2 TAG inh: -14; CRFBP-R2 agonist: -1; SKN-1 block: 3; iPSC survival up: 0; H9c2 protect: -3

What do the screens show for `FC(F)(F)c1nnc2ccc(N3CCCC3)nn12`?
CRFR2-BP antag: -1; H9c2 TAG inh: 35; CRFBP-R2 agonist: 0; SKN-1 block: -7; iPSC survival up: 0; H9c2 protect: 52*

What do the screens show for `Cc1[nH]c(=O)[nH]c(=O)c1S(=O)(=O)Nc1ccc(F)cc1Cl`?
CRFR2-BP antag: -1; CRFBP-R2 agonist: -1; SKN-1 block: -8; iPSC survival up: 3; H9c2 protect: -3

Results for O=C(CCc1nc2ccccc2c(=O)[nH]1)N1CCN(C/C=C/c2ccccc2)CC1 ?
CRFR2-BP antag: -33; H9c2 TAG inh: 9; CRFBP-R2 agonist: -1; SKN-1 block: -1; iPSC survival up: -1; H9c2 protect: 59*

Results for Fc1ccc(-c2nc3c4ccccc4ccn3c2CC2CCCCC2)cc1 ?
SKN-1 block: 7; iPSC survival up: -3; H9c2 protect: -9

Results for O=c1oc(CCO)cc2ccc(Br)cc12 ?
CRFR2-BP antag: 66*; H9c2 TAG inh: 10; CRFBP-R2 agonist: 0; SKN-1 block: -4; iPSC survival up: 0; H9c2 protect: 10

How did Nc1nnc(SCC(=O)N2CCN(c3cccc(Cl)c3)CC2)n1-c1ccccc1 do in these assays?
CRFR2-BP antag: 23; CRFBP-R2 agonist: 1; SKN-1 block: 38*; iPSC survival up: 8; H9c2 protect: 5

Results for CCCCNC(=O)CN1C(=O)NC2(CCCc3ccccc32)C1=O (stereo not drawn) ?
CRFR2-BP antag: 3; CRFBP-R2 agonist: 0; SKN-1 block: 8; iPSC survival up: 0; H9c2 protect: 3

Results for O=S(=O)([N-]c1nc2ccccc2nc1-[n+]1ccc(-c2ccncc2)cc1)c1ccccc1 ?
CRFR2-BP antag: -99; CRFBP-R2 agonist: 224*; SKN-1 block: -4; iPSC survival up: 0; H9c2 protect: 2

What do the screens show for `CCOC(=O)c1nc(N2CCN(C(=O)OCC)CC2)c2c3c(sc2n1)CCCC3`?
CRFR2-BP antag: -3; CRFBP-R2 agonist: 0; SKN-1 block: 11; iPSC survival up: -1; H9c2 protect: 62*

How did COC(=O)c1sc(NC(=O)OCc2ccccc2)nc1CCNC(=O)OC(C)(C)C do in these assays?
SKN-1 block: -8

How did COc1ccc(-c2cc(=O)oc3cc(OC(C)C(=O)O)ccc23)cc1 (stereo not drawn) do in these assays?
CRFR2-BP antag: -8; H9c2 TAG inh: -8; CRFBP-R2 agonist: 0; SKN-1 block: 21; iPSC survival up: -1; H9c2 protect: 6

Results for O=C(CCOc1ccccc1)Nc1ccccc1[N+](=O)[O-] ?
CRFR2-BP antag: 6; H9c2 TAG inh: -12; CRFBP-R2 agonist: -1; SKN-1 block: 13; iPSC survival up: 1; H9c2 protect: 2
